Experimental findings from PubChem BioAssay AID720517 (National Center for Advancing Translational Sciences (NCATS), 2013) are described below.

Results filed as inconclusive are left out. Unmarked numbers belong to inactive results. Calls come from the whole dose curve; as a rule, active = well fitted activation curve with a large enough effect; inconclusive = small, poorly fitted or top-dose-only effect; inactive = flat fitted curve, though single readings scatter.

A short description of this experiment: qHTS for Inhibitors of Cell Surface uPA Generation: FP59 Counterscreen for Cherry-picked Compounds. Note: 0% is about no effect. Particulars: FP59 anthrax toxin cytotoxicity counterscreen, cells; series mostly up to 115 µM; activity (protection from FP59): at the top concentration. For orientation: Quantitative high-throughput screening tests each substance at several concentrations.
Regarding `COCc1c(C(=O)Nc2nc(C)cs2)oc2ccccc12`, the “activity (protection from FP59)” value is -1.52%.

As to `Cc1c(NC(=O)C(C)OC(=O)CCC2CCCC2)c(=O)n(-c2ccccc2)n1C` (configuration not stated), the “activity (protection from FP59)” value was -1.45%.

As to `CN(CCCNC(=O)Cn1cccc1C(=O)c1ccccc1)C1CCCCC1`, the “activity (protection from FP59)” value is -1.16%.

With `COc1ccc(CCNC(=O)COC(=O)CNS(=O)(=O)c2ccc(SC)c([N+](=O)[O-])c2)cc1`, the “activity (protection from FP59)” value was -1.44%.

As for `CCCCn1c(C2CCCCC2)nc2cc3[nH]c(=O)c(C(C)C)nc3cc21`, the “activity (protection from FP59)” value was -1.59%.

Take `O=C(CC1(O)C(=O)Nc2ccccc21)c1cccc(Br)c1` (configuration not stated): the “activity (protection from FP59)” value is -1.33%.

As to `CN1CCN(C2=Nc3ccccc3Oc3ccc(Cl)cc32)CC1`, the “activity (protection from FP59)” value was -1.01%.

Turning to `Cc1c([N+](=O)[O-])c2ccc(O)cc2n1-c1ccccc1`, the “activity (protection from FP59)” value was -1.23%.

In the case of `CC(C)NCC1CCc2cc(CO)c([N+](=O)[O-])cc2N1` (configuration not stated), the “activity (protection from FP59)” value is -1.37%.

With `Cn1c(=O)n(CC(=O)O)c(=O)c2c1nc1n2CCCN1CCc1ccccc1`, the “activity (protection from FP59)” value was -1.33%.

As to `CCC(C)Nc1cc(C)nc2ncnn12` (configuration not stated), the “activity (protection from FP59)” value is -1.32%.

With `CC1(c2cccc([N+](=O)[O-])c2)CC(C)(C)N(C(=O)c2ccccc2)c2ccccc21` (configuration not stated), the “activity (protection from FP59)” value is 3.03%.

Take `COc1cc(/C=N/NC(=O)Cc2csc(C)n2)ccc1OCC(C)C`: the “activity (protection from FP59)” value is -1.19%.

In the case of `Cc1cccc(-c2nc(CS(=O)CC(=O)NCc3cccs3)c(C)o2)c1` (configuration not stated), the “activity (protection from FP59)” value is -1.04%.

Turning to `CC1CCCN(C(=O)c2ccc(CNc3c(N4CCCCC4)c(=O)c3=O)cc2)C1` (configuration not stated), the “activity (protection from FP59)” value is -1.34%.

For the compound `CCOC(=O)c1c(C)oc2ccc(OC(=O)COc3c(F)c(F)c(F)c(F)c3F)cc12`, the “activity (protection from FP59)” value was -1.32%.

`CCO[C@H]1OC(C(=O)N2CCCCCCC2)=C[C@@H](c2ccc(C(F)(F)F)cc2)[C@@H]1CCCO`: the “activity (protection from FP59)” value was 1.06%.
